Measured values from PubChem BioAssay (NCI).
The panel holds about 83,000 compounds, 20% with a hit somewhere; the sample as a whole holds those more often.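 In brief: 96-well plates, 48 h treatment, single concentration, percent growth endpoint.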 Values without a mark were called inactive. Activity calls are given as the source filed them. The calls were made as follows: active = growth percent below 10; inactive = the rest.

How the values were obtained:
Assay in all cases: NCI-60 one-dose screen, 48 h (100 = growth as untreated, 0 = no growth, -100 = all killed)
Settings in all cases: 10 µM unless noted
[1] = system: SR leukemia
[2] = system: RPMI-8226 leukemia
[3] = system: OVCAR-8 ovarian
[4] = system: OVCAR-5 ovarian
[5] = system: OVCAR-4 ovarian
[6] = system: SK-OV-3 ovarian
[7] = system: IGROV1 ovarian
[8] = system: OVCAR-3 ovarian
[9] = system: HS 578T breast
[10] = system: NCI/ADR-RES ovarian

| Compound | growth [1] | growth [2] | growth [3] | growth [4] | growth [5] | growth [6] | growth [7] | growth [8] | growth [9] | growth [10] |
| --- | --- | --- | --- | --- | --- | --- | --- | --- | --- | --- |
| OC(c1ccccc1)C(NCc1ccccc1)c1ccccc1 (stereo not given) | 103% | 84.3% | 109% | 88.6% | 94.3% | 101% | 96.7% | 111% | 107% | 85.1% |
| NS(=O)(=O)c1cc2c(cc1Cl)NC=NS2(=O)=O | 96.1% | 104% | 102% | 100% | 107% | 110% | 109% | 117% | 118% | 108% |
| Cc1ccc2nc(SCC(=O)Nc3ccc(-c4nc5ccccc5s4)c(Cl)c3)[nH]c2c1 | 97.2% | 109% | 110% | 108% | 112% | 105% | 100% | 111% | 110% | 107% |
| Cc1ccc(-c2c3c(N)c4c(nc3nc3c2c(C)nn3-c2ccccc2)CCC4)cc1 | 6.66% (active) | 85.6% | 88% | 94.7% | 124% | 96.4% | 96.3% | 102% | 87.9% | 85.7% |
| O=C(Nc1ccccc1)c1cc(-n2cnc([N+](=O)[O-])c2)cc(-n2cnc([N+](=O)[O-])c2)n1 | 84.2% | 86.1% | 92.7% | 109% | 100% | 104% | 126% | 105% | 96.7% | 111% |
| O=C1/C(=C\c2coc3ccccc3c2=O)c2ccccc2N1c1c(Cl)cccc1Cl | 19.5% | 10.2% | 31.6% | 102% | 49.5% | 74.8% | 48.7% | 16.8% | 27.4% | 36.1% |
| N#CSCC1CC(O)(c2ccccc2)C(c2ccccc2)C(c2ccc(Cl)cc2)O1 (stereo not given) | -16% (active) | -4.14% (active) | -86.1% (active) | 0.178% (active) | -32.7% (active) | 49.5% | -30.7% (active) | -100% (active) | -32.3% (active) | -71.5% (active) |
| CC1(C)CC2(C)CC(=O)C1C(C(=O)O)C2C(=O)O (stereo not given) | 90% | 106% | 102% | 98.3% | 109% | 101% | 109% | 105% | 102% | 113% |
| C[C@H]1O[C@@H](O[C@H]2[C@@H](O)C[C@H](O[C@H]3[C@@H](O)C[C@H](O[C@H]4CC[C@]5(C)C6C[C@@H](O)[C@]7(C)[C@@H](C8=CC(=O)OC8)CC[C@]7(O)C6CC[C@@H]5C4)O[C@@H]3C)O[C@@H]2C)C[C@H](O)[C@@H]1O (stereo not given in full) | -9.87% (active) | -23.7% (active) | -93.5% (active) | -99.7% (active) | -29.6% (active) | -93.3% (active) | -38.4% (active) | -100% (active) | -9.01% (active) | -87.7% (active) |
| CCOC(=O)CCN(c1c(Cl)ssc1=O)C(C)C | 134% | 105% | 97.2% | 87.2% | 106% | 116% | -5.46% (active) | 128% | 103% | 105% |
| Cn1cnc([N+](=O)[O-])c1Sc1nc(N)nc2nc[nH]c12 | 10.5% | -19.5% (active) | 29.5% | 28.7% | 42.8% | 2.59% (active) | -13.1% (active) | 22.7% | 65.6% | 32.4% |
| COc1cc(/C=N/OC(=O)Nc2ccccc2)cc(OC)c1OC | 89.7% | 93.7% | 113% | 104% | 105% | 104% | 95.9% | 114% | 114% | 109% |
| COc1ccc(-c2ccc(O)c(C(=O)/C=C/c3cc(OC)c(OC)c(OC)c3)c2)cc1 | 56.2% | 24.7% | 71.8% | 106% | 79.6% | 77.6% | 78.3% | 93.7% | 113% | 69.9% |
| CC(=O)[C@H]1CC[C@H]2[C@@H]3C[C@H](C)C4=CC(=O)CC[C@]4(C)[C@H]3C(=O)C[C@]12C | 97.5% | 97.3% | 101% | 103% | 102% | 98% | 98.6% | 110% | 103% | 98.7% |
| CC(C)CC1NC(=O)C(CCCN)NC(=O)C(C(C)C)NC(=O)C2CCCN2C(=O)C(Cc2ccccc2)NC(=O)C(CC(C)C)NC(=O)C(CCCN)NC(=O)C(C(C)C)NC(=O)C2CCCN2C(=O)C(Cc2ccccc2)NC1=O (stereo not given) | -38.7% (active) | -54.9% (active) | -42.1% (active) | -44.7% (active) | 9.59% (active) | -77.2% (active) | -34.9% (active) | -73.1% (active) | -52.5% (active) | 0.435% (active) |
| Cc1csc(C#Cc2cncc(O)c2)n1 | 110% | 98.5% | 102% | 90.9% | 125% | 108% | -14% (active) | 111% | 132% | 113% |
| COc1cc(NC(=O)NCc2ccco2)ccc1-c1ccc(NC(=O)NCc2ccco2)cc1OC | 55.6% | 65.2% | 36.7% | 96.5% | 60.9% | 69.9% | 72.9% | 74% | 59.4% | 91.2% |
| Nc1nc(Nc2ccccc2SSc2ccccc2Nc2nc(N)nc(-c3cccc(Cl)c3)n2)nc(-c2cccc(Cl)c2)n1 | 39.3% | 89.6% | 90.7% | 97.5% | 120% | 133% | 69.7% | 96.2% | 105% | 81.3% |
| Nc1nc2c(c(=O)[nH]1)C1(C(=O)Nc3ccccc31)c1c(nc(N)[nH]c1=O)N2 | 111% | 96.2% | 114% | 112% | 102% | 108% | 101% | 103% | 110% | 102% |
| CCOC(=O)/C(=C/CC/C(C)=C/CC/C(C)=C/CCc1ccoc1)CC(=O)N1CCCCC1 | 19.8% | -5.3% (active) | 72.4% | 64.6% | 64.8% | 84.4% | 77.8% | 12.5% | 74.3% | 50.6% |
| CC(C)Sc1nc(Cl)c(C#N)c(-c2ccc(F)cc2)n1 | -25.2% (active) | 78.5% | 97.1% | 99.2% | 107% | 110% | 103% | 128% | 106% | 105% |
| COc1cc(/C=N/NC(=O)c2ccc(C(F)(F)F)nc2Nc2ccc(Cl)cc2C)ccc1O | -14.6% (active) | 26.8% | 46.7% | 57.5% | 27.2% | 44.3% | 25.1% | 30.4% | -15.1% (active) | 30.3% |
| O=c1c2ccccc2c2nccn2c2cc(Cl)ccc12 | 11% | 64.8% | 75.3% | 53.2% | 81.5% | 113% | 61.7% | 99.1% | 77.1% | 57.5% |
| Cc1cc(Br)c(C)cc1Br | 83.7% | 103% | 101% | 103% | 103% | 92.7% | 137% | 103% | 105% | 112% |
| Fc1ccccc1C1c2ccccc2-c2nccn21 (stereo not given) | 78.1% | 80.3% | 95.8% | 96.3% | 90% | 109% | 79.6% | 96.7% | 98.8% | 93.5% |
| CCCCCCCCCCOC(C)=O | 98.6% | 99.1% | 101% | 101% | 103% | 110% | 96.2% | 110% | 101% | 111% |
| CCCCCCC(CC#N)(CCC)CCCC (stereo not given) | 103% | 103% | 105% | 97.8% | 114% | 113% | 101% | 119% | 95.3% | 109% |
